Source: PubChem BioAssay (The Scripps Research Institute Molecular Screening Center)
DAX1 inh-1: NR0B1 (DAX1) inhibition; inhibition, % at 6.75 µM; HEK293 Gal4-DAX1 luciferase reporter, luminescence; P51843; actives 0.99% (n = 340,000);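 active = inhibition above the mean over all tested compounds plus 3 SD, cut at about 4.2% in these data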;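 also: inhibition shows as a rise in luminescence from relieved DAX1 repression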
Target sequence (P51843 207-470 limits assumed): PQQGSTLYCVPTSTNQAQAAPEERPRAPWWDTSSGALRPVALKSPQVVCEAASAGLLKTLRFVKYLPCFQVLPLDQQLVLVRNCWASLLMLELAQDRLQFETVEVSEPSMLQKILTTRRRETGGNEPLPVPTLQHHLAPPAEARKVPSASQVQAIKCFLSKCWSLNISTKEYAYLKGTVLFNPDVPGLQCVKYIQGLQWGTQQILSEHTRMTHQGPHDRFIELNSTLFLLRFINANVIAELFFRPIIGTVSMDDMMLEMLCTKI
ssDAF12 agonist: activates DAF-12 receptor from parasite S. stercoralis; actives 1% (n = 370,000); AID 652126; activation, % at 6.8 µM; HEK293 ssDAF-12/GRIP1 lit1-tk-luc reporter, luminescence; % of 3 µM dafachronic acid response;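 active = activation above the mean over all tested compounds plus 3 SD, cut at about 0.9% in these data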
hcDAF12 agonist: activates DAF-12 receptor from parasite H. contortus. HEK293 hcDAF-12 lit1-tk-luc reporter, luminescence; 0% DMSO, 100% Δ7-dafachronic acid. activation, % at 6.8 µM. actives 1.4% (n = 370,000);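 active = activation above the mean of all tested compounds plus 3 SD, cut at about 5.5% in these data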
DAX1 inh-2: DAX1 (NR0B1) inhibition, primary screen | actives 1.1% (n = 370,000) | HEK293T StAR-luciferase reporter, SF-1/DAX-1 repression relief | inhibition, % at 6.8 µM;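 active = inhibition above the mean over all tested compounds plus 3 SD, cut at about 3.6% in these data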;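 also: higher inhibition means more luminescence from relief of DAX-1 repression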
hgDAF12 agonist: agonists of H. glycines DAF-12 nuclear receptor; HEK293 GAL4-hgDAF12 UAS-luciferase reporter, agonist luminescence; normalized to butyrate control; activation, % at 6.8 µM; actives 1.8% (n = 370,000);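 active = activation above a cutoff set at the mean of all screened compounds plus 3 SD, cut at about 10% in these data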
LXR ag: activates human LXR-beta, counter-screen for hcDAF-12 agonists; shares compounds with hcDAF12 agonist; HEK293 Gal4-LXR tk-luc reporter, luminescence, 24 h; normalized: DMSO 0%, positive control 100%; activation, % at 6.8 µM; 3,400 tested, under 10 active; AID 743027;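 active = mean percent activation of the reporter above a cutoff set as the average over tested compounds plus their standard deviation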
Target sequence (P55055 whole entry, looked up, the tested form may be a part): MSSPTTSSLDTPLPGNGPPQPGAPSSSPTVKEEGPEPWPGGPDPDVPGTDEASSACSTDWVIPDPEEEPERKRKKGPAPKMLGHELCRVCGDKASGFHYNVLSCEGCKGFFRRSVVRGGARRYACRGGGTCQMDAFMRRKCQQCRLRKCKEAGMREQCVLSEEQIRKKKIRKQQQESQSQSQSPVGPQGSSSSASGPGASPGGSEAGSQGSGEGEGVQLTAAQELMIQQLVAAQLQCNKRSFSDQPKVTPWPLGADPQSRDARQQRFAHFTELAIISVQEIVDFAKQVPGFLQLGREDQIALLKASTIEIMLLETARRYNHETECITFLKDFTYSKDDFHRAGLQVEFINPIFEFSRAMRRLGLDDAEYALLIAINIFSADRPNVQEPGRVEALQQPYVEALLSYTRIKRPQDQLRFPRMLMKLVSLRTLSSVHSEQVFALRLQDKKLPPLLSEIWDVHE
hcDAF12 ag: hcDAF-12 agonism, confirmation assay; actives 61% (n = 3,400); activation, % at 6.8 µM; HEK293 hcDAF-12 lit1-tk-luc reporter, luminescence; % of Δ7-dafachronic acid response; AID 743032; shares compounds with hcDAF12 agonist;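 active = mean activation across triplicate tests above the threshold derived from the earlier primary screen, cut at about 5.5% in these data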
Large screens that a line does not name were inactive (follow-up assays come after a bar, where shown). An excerpt weighted towards active compounds, which were near 4.1% of everything screened.

O=C(Nc1ccccc1C(=O)Nc1ccc(Br)cn1)c1ccccc1Cl	none
CC1(C)CC(=O)C=C(c2ccccc2F)C1=O	none (no result: DAX1 inh-1)
COC(=O)c1ccc(CSc2nnc(C)n2N)o1	hcDAF12 agonist 15 | LXR ag inactive | hcDAF12 ag inactive
COC(=O)C12C=C3CC(C)=C3C(=O)N1Cc1[nH]c3ccccc3c1C2 (stereo unspecified)	hcDAF12 agonist 8.1 (no result: DAX1 inh-1) | LXR ag inactive | hcDAF12 ag 5.9
COC(=O)C1CN(Cc2cn(CCOC(C)=O)nn2)CCS(=O)(=O)N1Cc1ccc(F)cc1 (stereo unspecified)	none (no result: DAX1 inh-1)
Cc1ccc(C(=O)Nc2cccc3cccnc23)cc1Br	hcDAF12 agonist 6.9 (no result: DAX1 inh-1) | LXR ag inactive | hcDAF12 ag 7.8
CCC1CCCCN1C(=O)CCCc1ccccc1 (stereo unspecified)	none
CCCOc1ccc(OCCSc2ncccn2)cc1	hcDAF12 agonist 6.8 | LXR ag inactive | hcDAF12 ag inactive
O=S(=O)(NCc1c(Cl)cccc1Oc1ccccc1)c1ccccc1	hcDAF12 agonist 20 | LXR ag inactive | hcDAF12 ag inactive
Cc1nn(CC(=O)NCc2cc3ccccc3[nH]2)c(C)c1[N+](=O)[O-]	hcDAF12 agonist 9.4 | LXR ag inactive | hcDAF12 ag inactive
CC(=O)Nc1cccc(NC(=O)c2cc3ccccc3o2)c1	none
Cc1cccc(-c2cc3c(N=O)c4ccccc4c-3n[nH]2)c1	DAX1 inh-1 6.9, ssDAF12 agonist 1.2, hcDAF12 agonist 12.1, DAX1 inh-2 3.9, hgDAF12 agonist 17.0 | LXR ag inactive | hcDAF12 ag 16.6
O=C(O)COc1ccccc1/C=N/NC(=O)CSc1nnc(SCc2ccc(Cl)cc2)s1	none
Cc1ccc(NNC(=O)c2cc(C)on2)c(C)c1	none
O=C(NC1CCCC1)C1c2ccccc2OCC(=O)N1Cc1ccccn1 (stereo unspecified)	none (no result: DAX1 inh-1)
c1coc(-c2cnc3ccccc3n2)c1	DAX1 inh-1 4.4, hcDAF12 agonist 7.8 | LXR ag inactive | hcDAF12 ag 5.7
CCc1nc(N[C@@H](Cc2c[nH]c3ccccc23)C(=O)O)c2oc3ccccc3c2n1	none
CCOC(=O)[C@@H]1[C@H]2COc3ccccc3[C@H]2N2C(=O)N(c3ccc(C(F)(F)F)cc3)C(=O)[C@]12C	none
CC(C)C(=O)Nc1ccc(NC(=O)c2ccccn2)cn1	hcDAF12 agonist 6.7 | LXR ag inactive | hcDAF12 ag inactive
COc1ccc2c(=O)c(-c3nc(C)cs3)coc2c1	ssDAF12 agonist 1.1, hcDAF12 agonist 7.0, DAX1 inh-2 4.1, hgDAF12 agonist 13.8 | LXR ag inactive | hcDAF12 ag 14.3
COc1ccc(C(=O)/C=C/Nc2cc(C)ccn2)cc1	hcDAF12 agonist 10, hgDAF12 agonist 14 | LXR ag inactive | hcDAF12 ag 11
O=C1Nc2cc(C(=O)NCCN3CCCCCC3)ccc2S/C1=C/c1ccccc1F	none
COC(=O)C1CN(Cc2cn(CCOC(C)=O)nn2)CCS(=O)(=O)N1Cc1ccc(Cl)cc1 (stereo unspecified)	none (no result: DAX1 inh-1)
CC(NC(=O)c1ccc(S(=O)(=O)N(C)C)cc1)c1ccc(-n2ccnc2)cc1 (stereo unspecified)	none
Cc1cc(Nc2ccc([N+](=O)[O-])cc2)nc2ccccc12	none
COC(=O)C1C(=O)c2c([nH]c(C(=O)OCCOC(C)C)c2C)CC1C (stereo unspecified)	none (no result: DAX1 inh-1)
COC(=O)c1[nH]c2ccccc2c1CN1CCOCC1	hcDAF12 agonist 7.5 | LXR ag inactive | hcDAF12 ag inactive
Cc1csc(-c2coc3cc(O)cc(C)c3c2=O)n1	ssDAF12 agonist 1.6, hcDAF12 agonist 12.7 | LXR ag inactive | hcDAF12 ag 10.7
O=C(Nc1ccccc1N1CCCCC1)c1ccc(-c2cccc(Cl)c2)o1	hcDAF12 agonist 7.4 | LXR ag inactive | hcDAF12 ag inactive
COC(=O)[C@]12C[C@H](CC(=O)NCCc3ccccc3OC)C(=O)N(CCC3=CCCCC3)C1=C[C@H](C(C)C)O[C@@H]2C1CC1	none (no result: DAX1 inh-1)
Cc1c(C(=O)N2CCc3ccccc32)oc2ccccc12	ssDAF12 agonist 4.6, hcDAF12 agonist 14, DAX1 inh-2 4.4, hgDAF12 agonist 19 | LXR ag inactive | hcDAF12 ag 18
O=C(Nc1ccccc1)c1cnc2ccccc2n1	ssDAF12 agonist 1.1, hcDAF12 agonist 7.5, hgDAF12 agonist 10.6 | LXR ag inactive | hcDAF12 ag 7.4
Cn1ncc(Br)c1C(=O)N1CCc2ccccc21	none
COC(=O)[C@]12C[C@H](CC(=O)NCc3ccc(C)o3)C(=O)N(Cc3cccc4ccccc34)C1=C[C@H](COCc1ccccc1)O[C@@H]2C	none (no result: DAX1 inh-1)
NC(=O)c1ccc(-c2ccc(Br)cc2)o1	none
Cc1[nH]c2ccccc2c1/C=N/Nc1cccc(C(=O)O)c1	ssDAF12 agonist 0.9, hcDAF12 agonist 11.3, hgDAF12 agonist 12.5 | LXR ag inactive | hcDAF12 ag 12.6
Cc1cc(SCC(=O)N2CCN(C(=O)c3ccco3)CC2)c(C)cc1Br	none
C/C(Cc1ccccc1)=N\NC(=O)c1ccc(F)cc1	none
COC(=O)c1ccc(C)c(NC(=O)CCCN2C(=O)NC(C)(C)C2=O)c1	none
COc1ccc(-c2nc(-c3ccc(Br)o3)no2)cc1OC	none
CCC(=O)N(CC)Cc1cc(=O)[nH]c2ccccc12	hcDAF12 agonist 6.8 | LXR ag inactive | hcDAF12 ag inactive
Cc1cccc(C(=O)NCC(=O)OCC(=O)c2ccc(Cl)s2)c1	none
CCCN1CCN(C(=S)Nc2ccc([N+](=O)[O-])cc2)CC1	hcDAF12 agonist 9.1 | LXR ag inactive | hcDAF12 ag inactive
Cc1ccc(-c2nc(NCc3ccco3)c3ccccc3n2)cc1	ssDAF12 agonist 0.9, hcDAF12 agonist 6.6 | LXR ag inactive | hcDAF12 ag 5.7
N#Cc1ccc(NC(=O)OC2CCC23CCC(c2ccccc2)CC3)cc1 (stereo unspecified)	none (no result: DAX1 inh-1)
CN(C)c1ccc(P(=O)(Nc2ccc([N+](=O)[O-])cc2)N2CCOCC2)c(NC(=O)c2cccs2)c1 (stereo unspecified)	hcDAF12 agonist 8.0 | LXR ag inactive | hcDAF12 ag inactive
O=C(O)c1ccc(N/N=C/c2cc(Br)cs2)cc1	ssDAF12 agonist 1.0, hcDAF12 agonist 12.1 | LXR ag inactive | hcDAF12 ag 9.0
O=C(CSCC(=O)Nc1nc(-c2ccc3c(c2)OCO3)cs1)Nc1nccs1	hcDAF12 agonist 8.4 | LXR ag inactive | hcDAF12 ag inactive
CCCCCOc1ccc(NS(C)(=O)=O)cc1	hcDAF12 agonist 8.0 | LXR ag inactive | hcDAF12 ag inactive
COc1ccc(S(=O)(=O)N2CCC(C(=O)NN3CCCCC3)CC2)cc1OC	none
Cc1ccc(C(=O)Nc2ccccc2C(=O)NC(CC(=O)O)C(=O)O)cc1 (stereo unspecified)	hcDAF12 agonist 7.0 | LXR ag inactive | hcDAF12 ag inactive
CC1(C)CC(=O)N(CC(=O)N2CCN(Cc3ccccc3)CC2)c2ccccc2S1(=O)=O	none (no result: DAX1 inh-1)
